PubChem BioAssay AID651791 (National Center for Advancing Translational Sciences (NCATS), 2012)
Results filed as inconclusive are left out. The source made the active and inactive calls. The call rests on the fitted dose curve; in most records, active means well fitted inhibition curve with a large enough effect; inconclusive means small, poorly fitted or top-dose-only effect; inactive means no such curve, though single readings can be large or run the other way.

experiment: InCell qHTS Assay for Inhibitors of the mTORC1 Signaling Pathway in MEF (Tsc2-/-, p53-/-) Cells: Hit Validation; details: phospho-rpS6 immunofluorescence, 24 h; activity change, negative = inhibition: at 38.3 µM (top of the series); further: nearly all actives have a fitted effect of over 75% in size
Excerpt: The mammalian target of rapamycin (mTOR) is an intracellular serine/threonine kinase Aberrant regulation of mTOR signaling plays a causative role in a number of human diseases, including cancer, benign tumors such as lymphangioleiomyomatosis (LAM) and Tuberous Sclerosis Complex (TSC), and metabolic diseases such as diabetes and obesity. This project aims to identify inhibitors of ribosomal protein S6 (rpS6) phosphorylation. The phosphorylation of rpS6 is a key event downstream of mTOR activation. The assay uses a phospho-specific antibody of phospho-rpS6 to detect inhibitors of mTOR activation. Mutations in the Tsc1 and Tsc2 genes are the underlying genetic lesions responsible for TSC, causing constitutive activation of the mTORC1 pathway and leading to profound effects on cell metabolism. Aberrant metabolism in cancer has recently received significant attention as a target to develop therapeutic agents in the treatment of cancer.1 As Tsc2-/- cells have lost the ability to respond to energy and growth factor deprivation, these cells are unable to properly down regulate cellular biosynthetic processes in response to metabolic stress, and are thus extremely sensitive to glucose deprivation-induced death.2 A central goal of this project is to explore the unique cell survival and metabolic properties of cells with Tsc1 or Tsc2 by screening for compounds that selectively target the Tsc2-/- MEFs by screening both Tsc2-/- and WT MEF cell lines. We hope to better understand these aspects of TSC physiology in order to exploit them for therapeutic benefit. NIH Molecular Libraries Probe Production Centers Network [MLPCN] NIH Chemical Genomics Center [NCGC] MLPCN Grant: NS059428 Assay Submitter (PI): Blenis, John; Harvard University
For quantitative high throughput analysis of mTORC1 signaling, we developed a cell-based assay for immuno-fluorescence based detection of rpS6 phosphorylation on the Acumen Explorer that will be used a platform for the primary small molecule screen. Mouse embryonic fibroblasts (MEFs) are cultured in 1536-well plates using DMEM + 10% FBS. Twenty-four hrs after plating, test compounds (solubilized in DMSO) are delivered and incubated with the cells for 24 hrs at 37 degree Celsius. Following the incubation, media with compound is aspirated and the cells are fixed in 4% paraformaldehyde (PFA) containing PBS + 0.2% TX-100. Next, PFA is aspirated, cells are washed two times with PBS plus 0.2% TX-100 and the cells are blocked for 1 hr at room temperature (blocking buffer: LiCOR Blocking Buffer plus 0.2% TX-100). This is followed by aspiration and staining with Alexa-488 conjugated-phospho-rpS6 Ser235/236 antibody for 2 hours at room temperature (Cell Signaling Technology # 4803, 1:50 dilution in blocking buffer). Cells are washed two times with PBS plus 0.2% TX-100, and stained with 10 uM propidium iodide (PI) for 20-25 minutes for cell number measurement (1:500 dilution of Hoescht staining is also added for IN Cell imaging). The plates are scanned on the Acumen Explorer laser scanning instrument (TTP Labtech) using the 488nm laser for simultaneous excitation of the Alexa-488 and PI. The fluorescence emission from the Alexa-488 conjugated rpS6 phospho-235/236 antibody staining is selected using a […] band pass filter. Fluorescence emission from the PI stain is selected using a 575-640 nm band pass filter. The normalized phospho-S6 staining is calculated as the ratio of the integrated Alexa 488 intensity divided by the integrated PI intensity for the single concentration rapamycin control (7.5 nM) and DMSO columns. […] Inhibition of the pathway is defined based on the normalized phospho-S6 intensity in rapamycin treated cells. […]
Potency means the concentration at half of the fitted maximal effect.

Potency, active:
O=C(NCc1ccccc1)c1nc(S(=O)(=O)Cc2ccccc2)ncc1Cl 5.85 µM, CCOCc1cc(CN2CCN(c3ccccc3OC)CC2)c(O)c2ncccc12 2.07 µM, COc1ccc(N(Cc2ccccc2)C(=O)c2nc(S(C)(=O)=O)ncc2Cl)cc1 3.69 µM, CCS(=O)(=O)c1ncc(Cl)c(C(=O)Nc2ccc(S(=O)(=O)N(C)c3ccccc3)cc2)n1 1.85 µM, CC(C)CCNC(=O)c1cccc(Nc2nc3ccccc3n3nnnc23)c1 4.14 µM, CCCCS(=O)(=O)c1oc(-c2ccc(F)cc2)nc1S(=O)(=O)c1ccccc1 2.07 µM

Activity change, negative = inhibition, -19.5%:
Cc1cc(C)cc(NC(=O)c2cnn(-c3ccc(C)c(C)c3)c2C2CCNCC2)c1

Activity change, negative = inhibition, -16.8%:
Cc1ccc2c(c1)C(=O)C(=O)N2Cc1ccc(OC(C)C)cc1

Activity change, negative = inhibition, -6.75%:
COCc1oc2ccc(NS(=O)(=O)c3ccc(C)cc3)cc2c1C(=O)OC

Activity change, negative = inhibition, -9.58%:
COc1ccc(OC)c(NC2=C(c3ccccc3)C(=O)c3ccccc32)c1, CC(=O)Nc1cccc(NC(=O)C(=O)NCCc2sc(-c3ccccc3)nc2C)c1

Activity change, negative = inhibition, -100%:
O=C(Nc1ccc(F)c(F)c1)c1ccc(F)c(S(=O)(=O)N2CCC3(CC2)OCCO3)c1, COc1ccc(Nc2cc(C)nc(-n3nc(C)cc3C)n2)cc1Cl, CC1C(=O)Nc2ccc(S(=O)(=O)Nc3ccccc3Br)cc2NC1=O (stereo not given), Cc1nc2scc(C)n2c(=O)c1S(=O)(=O)Nc1ccc(N2CCOCC2)c(Cl)c1, CCCCOc1ccccc1C1CC(=O)Nc2ccc3ccccc3c21 (stereo not given), Cc1ccccc1C(=O)N1CCN(CCc2ccccn2)CC1, COc1cc(C(=O)N(CCCN(C)C)c2nc3c(OC)cccc3s2)cc(OC)c1OC, O=C(CN(CCc1ccccc1)S(=O)(=O)c1ccccc1)NCc1ccc(Cl)cc1, O=C(NCCSc1c(-c2ccc(F)cc2)[nH]c2ccccc12)c1ccc(S(=O)(=O)N2CCOCC2)cc1, Cc1cccc(-n2cnc3cc(C(=O)NC4CCCCCC4)ccc32)c1, CCOc1cc(C(Nc2cc(C)ccn2)c2ccc3cccnc3c2O)ccc1OC (stereo not given), Cc1nn(C(C)C(=O)NC2CCC(C)CC2)c(=O)c2c1sc1ccccc12 (stereo not given), COc1cc(NC(=O)CSc2ccc(-c3ccccn3)nn2)cc(OC)c1, O=C(c1ccco1)n1nc(-c2ccc(Cl)cc2)nc1NCc1ccccc1, Cc1cccc(CSCCNC(=O)CN(c2ccccc2)S(=O)(=O)N(C)C)c1, CCOc1ccc(-n2c(C)nc3c(cnn3-c3ccc(C)cc3)c2=O)cc1, COc1cc(C)ccc1OCCn1c(-c2ccc(Cl)cc2)nc2ccccc2c1=O, CCCC1=Nc2cc(C(=O)NCc3ccccc3)ccc2Sc2ccccc21, CCCN1CCN(c2ncnc3sc(C(=O)Nc4ccc(OC(F)(F)F)cc4)c(C)c23)CC1, CC1CCN(S(=O)(=O)c2ccc3nc(Nc4cccc(C(F)(F)F)c4)ccc3c2)CC1, Cc1ccc(S(=O)(=O)c2nnn3c2nc(NC2CCCCC2)c2sccc23)cc1C, Cc1ccc(C(C)C)c(OCC(=O)Nc2cc(-c3nc4ccccc4[nH]3)ccc2C)c1, Oc1ccccc1Nc1nc(-c2ccccc2)c2cc(Cl)ccc2n1, COc1cc(Br)ccc1C1C(C(=O)Nc2ccc(C)cc2C)=C(C)Nc2nnnn21 (stereo not given), COc1ccc(Cl)cc1NC(=O)CSc1nc(-c2ccco2)cc(C(F)(F)F)n1, CCC(C(=O)N1CCN(c2cccc(C)c2C)CC1)n1nc(C)c2sc3ccccc3c2c1=O (stereo not given), CCc1ccc(NC(=O)CSc2nccn2C2CCCC2)cc1, CCOc1ccccc1NC(=O)Cn1c(=O)n(CCC(=O)NCc2ccc3c(c2)OCO3)c(=O)c2ccccc21

Activity change, negative = inhibition, -6.41%:
COc1cccc(-n2c(-c3ccc(C)cc3)cc3c2CC(C)(C)CC3=O)c1
